Measurements published in PubChem BioAssay (Tox21).
Inconclusive results are not listed. Some compounds were tested as several samples or in several runs, with calls that do not always agree. Calls of active or inactive are those of the source. Unless noted, the call rests on the fitted dose curve.

Legend:
[1] = qHTS assay to identify small molecule agonists of the vitamin D receptor (VDR) signaling pathway - cell viability counter screen (AID 743224; active means well fitted curve in the direction sought with a large enough effect in the repeat runs; an effect the other way counts as inactive or inconclusive; further: nearly all actives have a fitted effect of over 50% in size; further: potency means the concentration at half of the fitted maximal effect); conditions: VDR-bla HEK293T viability, CellTiter-Glo luminescence, 16 h; series mostly up to 62.6 µM
How it was run: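 Compounds were pin-transferred onto VDR-bla cells plated 4 h earlier; following 16 h incubation at 37C, cell viability was quantified by CellTiter-Glo luminescence after 30 min at room temperature.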

[2] = qHTS assay to identify small molecule agonists of the NFkB signaling pathway (AID 1159509; active means well fitted curve in the direction sought with a large enough effect in the signal ratio in the repeat runs, not every such curve was filed as active; the % refers to the signal ratio); conditions: NFkB-bla ME-180 cells, beta-lactamase FRET ratio, 5 h; series mostly up to 61 µM
How it was run: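 Pathway activation was measured in ME-180 cells stably expressing beta-lactamase under NF-kB response element control. Substrate cleavage was read as the 460/530 nm emission shift after 5 hr compound incubation.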

[3] = qHTS assay to identify small molecule agonists of the NFkB signaling pathway - cell viability counter screen (AID 1159515); conditions: NFkB-bla ME-180 viability, CellTiter-Glo luminescence, 5 h; series mostly up to 61 µM; further: nearly all actives have a fitted effect of over 55% in size
How it was run: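 Parallel cytotoxicity counter screen in ME-180 cells carrying an NFkB-response-element beta-lactamase reporter, 2,000 cells/well. Compound exposure lasted 5 hr at 37 C, 5% CO2. Cell viability was quantified by CellTiter-Glo luminescence.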

[4] = qHTS assay to identify small molecule agonists of the endoplasmic reticulum stress response signaling pathway (AID 1159516; active means well fitted activation curve with a large enough effect in the signal ratio in the repeat runs, not every such curve was filed as active; the % refers to the signal ratio); conditions: ESRE-bla HeLa, ER stress beta-lactamase reporter, 5 h; series mostly up to 61 µM
How it was run: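 Using a HeLa line with an ESRE-driven beta-lactamase gene, agonist activity was measured by FRET substrate fluorescence (460 and 530 nm emission) after cells were treated with compounds for 5 hr at 37 C and 5% CO2.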

[5] = qHTS assay to identify small molecule agonists of the endoplasmic reticulum stress response signaling pathway - cell viability counter screen (AID 1159517); conditions: ESRE-bla HeLa viability, CellTiter-Glo luminescence, 5 h; series mostly up to 61 µM;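 further: HeLa cells carrying an ER stress response element beta-lactamase reporter; nearly all actives have a fitted effect of over 50% in size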
How it was run: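 In parallel with the ESRE reporter read, cytotoxicity was scored by CellTiter-Glo luminescence (30 min, room temperature) on HeLa ESRE-bla cells dosed for 5 hr.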

[6] = qHTS assay to identify small molecule antagonists of the retinoid-related orphan receptor gamma (ROR-gamma) signaling pathway - cell viability counter screen (AID 1159520; active means well fitted curve in the direction sought with a large enough effect in the repeat runs; an effect the other way counts as inactive or inconclusive; further: nearly all actives have a fitted effect of over 50% in size; further: potency means the concentration at half of the fitted maximal effect); conditions: Tet-on RORgamma CHO cells viability, ATP luminescence, 16 h; series mostly up to 92.4 µM
How it was run: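 Tet-on ROR gamma CHO cells were given compounds for 2 hr, then doxycycline hyclate at 1 uM final, and incubated 16 hr at 37 C. Viability was measured as ATP content by CellTiter-Glo luminescence.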

[7] = qHTS assay to identify small molecule agonists of the AP-1 signaling pathway - cell viability counter screen (AID 1159525); conditions: ME-180 AP-1-bla cells viability, ATP luminescence, 5 h; series mostly up to 76.8 µM; further: nearly all actives have a fitted effect of over 55% in size
How it was run: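 Same-well cytotoxicity counter screen of the Tox21 10K library in ME-180 cells. The readout is ATP-dependent luminescence after 5 h compound treatment. Data are normalised to DMSO and tetra n-octyl ammonium bromide controls.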

[8] = qHTS assay to identify small molecule agonists of the AP-1 signaling pathway (AID 1159526); conditions: ME-180 (cervical carcinoma) AP-1-bla reporter, beta-lactamase FRET ratio, 5 h; series mostly up to 76.8 µM
[9] = biological target: Nuclear receptor ROR-gamma (Homo sapiens) (UniProt P51449); assay: qHTS assay to identify small molecule antagonists of the retinoid-related orphan receptor gamma (ROR-gamma) signaling pathway (AID 1159521; active means well fitted curve in the direction sought with a large enough effect in the repeat runs; an effect the other way counts as inactive or inconclusive; further: nearly all actives have a fitted effect of over 50% in size; further: potency means the concentration at half of the fitted maximal effect); conditions: Tet-on RORgamma CHO cells, RORE-luciferase, 16 h; series mostly up to 92.4 µM
How it was run: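 CHO cells expressing RORγ under a TET-on promoter, luciferase under RORE control. Dox 1 uM final, 16 h; compounds added 2 h prior. Luminescence decrease measured.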

[10] = qHTS assay to identify small molecule antagonists of the vitamin D receptor (VDR) signaling pathway - cell viability counter screen (AID 743225; active means well fitted curve in the direction sought with a large enough effect in the repeat runs; an effect the other way counts as inactive or inconclusive; further: nearly all actives have a fitted effect of over 50% in size; further: potency means the concentration at half of the fitted maximal effect); conditions: VDR-bla HEK293T viability, CellTiter-Glo luminescence, 16 h; series mostly up to 61 µM
How it was run: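 Luminescent cell viability (CellTiter-Glo) in VDR-bla HEK 293T cells after 16 h compound exposure at 37C in the presence of 3 nM final 1-alpha,25-dihydroxy vitamin D3.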

Measured: Potency

COC(=O)C(C)N(C(=O)Cc1ccccc1)c1c(C)cccc1C (stereo not given)
not listed: [9] | [10]
inactive: all other assays above

C=CCOC(C)=O
not listed: [5] | [10]
inactive: all other assays above

NC(=O)CI
inactive: [1] | [2] | [3] | [4] | [5] | [7]

CCO[C@H]1O[C@@H]2OC3(C)CC[C@H]4[C@H](C)CC[C@@H]([C@H]1C)[C@@]24OO3
not listed: [8] | [9]
inactive: all other assays above

ClP(Cl)(Cl)(Cl)Cl
not listed: [6] | [9]
inactive: all other assays above

O=C(OC1CCCCC1)c1ccccc1C(=O)OC1CCCCC1
active: [1] 46 µM | [10] 32.6 µM
not listed: [9]
inactive: all other assays above

COc1ccc(-c2ccccc2)cc1NNC(=O)OC(C)C
active: [1] 57.2 µM
not listed: [9] | [10]
inactive: all other assays above

CCOP(=S)(OCC)SCSCC
not listed: [9]
inactive: all other assays above

CO/C=C(/C(=O)OC)c1ccccc1COc1cccc(C(F)(F)F)n1
active: [9] 0.769 µM
not listed: [1] | [6] | [10]
inactive: all other assays above

ClCC(Br)CBr (stereo not given)
not listed: [5]
inactive: all other assays above

CCOP(=S)(Oc1ccc([N+](=O)[O-])cc1)c1ccccc1 (stereo not given)
not listed: [9] | [10]
inactive: all other assays above

CCCCCCCCCCOC(=O)c1ccccc1C(=O)OCCCCCCCCCC
not listed: [5] | [10]
inactive: all other assays above

COc1cc(Cl)c(OC)cc1Cl
not listed: [8] | [9] | [10]
inactive: all other assays above

O=C1C(Cl)C(CCl)CN1c1cccc(C(F)(F)F)c1 (stereo not given)
not listed: [9]
inactive: all other assays above

ClCc1ccccc1
not listed: [5]
inactive: all other assays above

O=[Se]=O
not listed: [6] | [9]
inactive: all other assays above

CCOP(=O)(OCC)O/C(=C/Cl)c1ccc(Cl)cc1Cl
active: [9] 68.6 µM
inactive: [2] | [3] | [4] | [5] | [7]

CC[C@H]1C[C@H]2[C@@H]3CCC4=CC(=O)CC[C@@H]4[C@H]3CC[C@]2(C)[C@H]1O
not listed: [8] | [9]
inactive: all other assays above

Cn1sc(Cl)cc1=O
active: [6] 61.1 µM
not listed: [8] | [9]
inactive: all other assays above

Cc1c(F)c(F)c(COC(=O)C2C(/C=C(\Cl)C(F)(F)F)C2(C)C)c(F)c1F (stereo not given)
not listed: [9] | [10]
inactive: all other assays above

O=C(Nc1ccccc1)Nc1ccnc(Cl)c1
inactive: [2] | [3] | [4] | [5] | [7]

COc1nn(CSP(=S)(OC)OC)c(=O)s1
inactive: [2]

CN1C[C@H](CNC(=O)OCc2ccccc2)C[C@@H]2c3cccc4c3c(cn4C)C[C@H]21
not listed: [8] | [9]
inactive: all other assays above

CCc1ccc(C(=O)NN(C(=O)c2cc(C)cc(C)c2)C(C)(C)C)cc1
not listed: [9] | [10]
inactive: all other assays above

Cc1ccccc1C(=O)Nc1cccc(OC(C)C)c1
not listed: [7] | [9] | [10]
inactive: all other assays above

CCOS(C)(=O)=O
not listed: [9]
inactive: all other assays above

CCCCCCCCOC(=O)c1ccc(C(=O)OCCCCCCCC)c(C(=O)OCCCCCCCC)c1
not listed: [9] | [10]
inactive: all other assays above

Cl/C=C\C[N+]12CN3CN(CN(C3)C1)C2
not listed: [6]
inactive: all other assays above

CCOc1nc(F)cc2nc(S(=O)(=O)Nc3c(Cl)cccc3Cl)nn12
not listed: [9]
inactive: all other assays above

O=C(CBr)OCc1ccccc1
not listed: [8] | [9] | [10]
inactive: all other assays above

Clc1ccc(C2(Cn3cncn3)CC(Br)CO2)c(Cl)c1 (stereo not given)
not listed: [9] | [10]
inactive: all other assays above

BrCCCCBr
not listed: [5] | [10]
inactive: all other assays above

O=C(N[C@H](c1ccccc1)[C@@H]1CN2CCC1CC2)c1c(Cl)ccc(C(F)(F)F)c1Cl
not listed: [1] | [8] | [9]
inactive: all other assays above

C[C@]12CC[C@H]3[C@@H](CCC4=CC(=O)CC[C@@H]43)[C@@H]1CC[C@@H]2OC(=O)CCC1CCCCC1
not listed: [9] | [10]
inactive: all other assays above

CCCN(CCCl)c1c([N+](=O)[O-])cc(C(F)(F)F)cc1[N+](=O)[O-]
inactive: [10] | [2] | [3] | [4] | [5] | [9]

O=C(O)C(F)(F)C(F)(F)C(F)(F)C(F)(F)C(F)(F)C(F)(F)C(F)(F)C(F)(F)C(F)(F)F
inactive: [10] | [2] | [3] | [4] | [6] | [7]

O=C(NCc1cccnc1)Nc1ccc([N+](=O)[O-])cc1
not listed: [4] | [10]
inactive: all other assays above

O=C(O)CC(Cl)C(=O)O (stereo not given)
not listed: [5]
inactive: all other assays above

CC(O)(CS(=O)(=O)c1ccc(F)cc1)C(=O)Nc1ccc(C#N)c(C(F)(F)F)c1 (stereo not given)
active: [9] 25.2 µM
not listed: [4] | [10]
inactive: all other assays above

Clc1cc(Cl)c(Cl)c(Cl)c1
not listed: [5] | [9]
inactive: all other assays above

C/C=C/C=O
not listed: [5] | [9] | [10]
inactive: all other assays above

CC(C)N(C(=O)COc1nnc(C(F)(F)F)s1)c1ccc(F)cc1
not listed: [1] | [5] | [9]
inactive: all other assays above

O=C(O)COc1ccc(Cl)cc1
not listed: [5] | [9]
inactive: all other assays above

Brc1ccc(Oc2ccccc2)cc1
55.8 µM (active) and inactive: [9]
not listed: [5]
inactive: all other assays above

C=COC(C)=O
not listed: [4] | [10]
inactive: all other assays above

CCBr
not listed: [5] | [9]
inactive: all other assays above

CN(N=O)c1ccc([N+](=O)[O-])cc1
not listed: [5] | [9] | [10]
inactive: all other assays above

Brc1ccccc1
not listed: [5]
inactive: all other assays above

COC(=O)c1cncn1C(C)c1ccccc1 (stereo not given)
not listed: [5]
inactive: all other assays above

CCOc1ccc(C(C)(C)COCc2cccc(Oc3ccccc3)c2)cc1
not listed: [4] | [10]
inactive: all other assays above

CC1CC(CC2CCC(N)C(C)C2)CCC1N (stereo not given)
not listed: [5] | [8] | [10]
inactive: all other assays above

Sc1ccccc1Cl
not listed: [5] | [9]
inactive: all other assays above

[O-][Cl+]O
not listed: [4]
inactive: all other assays above

Nc1nc(=S)[nH][nH]1
not listed: [5]
inactive: all other assays above

CCCCCC[N+](=O)[O-]
not listed: [5] | [9]
inactive: all other assays above

c1ccc(C2CC2)c(OCC2=NCCN2)c1
not listed: [5]
inactive: all other assays above

ClCCCCBr
not listed: [5]
inactive: all other assays above

CC/C(=N\OC/C=C/Cl)C1=C(O)CC(C2CCOCC2)CC1=O (stereo not given)
not listed: [5] | [9] | [10]
inactive: all other assays above

O=C1CN=C(c2ccccc2)c2cc(Cl)ccc2N1CC1CC1
not listed: [5] | [9]
inactive: all other assays above
